The text below walks through data of PubChem BioAssay (EPA / NIEHS).

“And” between values parts separate entries of the source, which are not always exact repeats. Equal entries are not always repeated. The source made the active and inactive calls. How the source made its calls: active means hit-call score of the fitted dose curve at least 0.9, where 1 is the maximum; inactive means score below 0.9.

Read-out in assay [1]: Monocyte Chemoattractant Protein-1 (MCP1), CCL2 (gene 6347)
Nature of the assay: BSK_hDFCGF_MCP1: BioMAP Diversity Plus: hDFCGF Assay for Monocyte Chemoattractant Protein-1 (MCP1) Biomarker Activity (AID 2284285). The conditions noted are these: primary human foreskin fibroblasts. The gist of the method:
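MCP-1 ELISA readout was taken 24 hours after dosing primary human dermal fibroblasts in the hDFCGF system, with DMSO as baseline. Parallel sulforhodamine B staining of total protein tracked overt cytotoxicity.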

Read-out in assay [2]: Intercellular Adhesion Molecule 1 (ICAM1), ICAM1 (gene 3383)
As to the kind of experiment: BSK_hDFCGF_ICAM1: BioMAP Diversity Plus: hDFCGF Assay for Intercellular Adhesion Molecule 1 (ICAM1) Biomarker Activity (AID 2284287). Conditions: primary human foreskin fibroblasts. The method, then: BSK_hDFCGF is a cell-based, multiplexed-readout assay that uses foreskin fibroblast, a human skin primary cell, with measurements taken at 24 hours after chemical dosing in a 96-well plate.BSK_hDFCGF_ICAM1 is an assay component measured in the BSK_hDFCGF assay. It measures ICAM-1 antibody related to regulation of gene expression using ELISA technology.Data from the assay component BSK_hDFCGF_ICAM1 was analyzed at the endpoint, BSK_hDFCGF_ICAM1, in the positive analysis fitting direction relative to DMSO as the negative control and baseline of activity. Using a type of binding reporter, gain or loss-of-signal activity can be used to understand protein changes. To generalize the intended target to other relatable targets, this assay endpoint is annotated to the 'cell adhesion molecules' intended target family, where the subfamily is 'Immunoglobulin CAM'.
(§1) The levels of cell surface (or secreted, indicated by the prefix "s") biomarker endpoints were measured by ELISA. Overt cytotoxicity to cells in confluent adherent cultures (all systems other than the BT system) was assessed by measuring total protein levels using sulforhodamine B (SRB) staining in parallel cultures at the time of biomarker measurements, indicated as SRB endpoints. For proliferation assays for adherent cell types, individual cell types are cultured at sub-confluence and relative cell numbers quantified by SRB staining at time points optimized for each system (48 h: 3C and CASM3C systems; 72 h: BT and HDF3CGF systems; 96 h: SAg system). SRB was performed by staining cells with 0.1% SRB after fixation with 10% TCA and reading wells at 560 nm.Viability and proliferation of PBMC (T cells) was quantified by Alamar Blue reduction for the SAg and BT systems. For PBMC viability (referred to as PBMC Cytotoxicity within the assay endpoint names), cells were plated (75,000/well in a 96-well plate) and then chemical samples added for 1 h before addition of activators, SEB and TSST-1 (20 ng/mL final concentration each). Cells were incubated for 90 h. Then, Alamar Blue (20 uL/well) (Invitrogen, Cat DAL1100) was added for 6 h, and the plates were read with a fluorescence microplate reader at 546/580 nm (excitation/emission). For PBMC proliferation, cells were plated and activated as above but incubated for only 16 h prior to addition of Alamar Blue. Plates were read after 6 h.

Read-out in assay [3]: TIMP metallopeptidase inhibitor 2 (TIMP2), TIMP2 (gene 7077)
As to the kind of experiment: BSK_hDFCGF_TIMP2: BioMAP Diversity Plus: hDFCGF Assay for TIMP metallopeptidase inhibitor 2 (TIMP2) Biomarker Activity (AID 2284289). Conditions: primary human foreskin fibroblasts. In short, it runs like this: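 Primary human foreskin fibroblasts in the hDFCGF system, dosed for 24 h; TIMP-2 level measured by ELISA, fitted in the positive direction against DMSO; cytotoxicity checked in parallel by sulforhodamine B total protein staining.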

Read-out in the next assay: CD69, CD69 (gene 969)
As to the kind of experiment: BSK_LPS_CD69: BioMAP Diversity Plus: LPS Assay for CD69 Biomarker Activity (AID 2284303). Conditions: primary human HUVEC with PBMC. The method, then: BSK_LPS is a cell-based, multiplexed-readout assay that uses umbilical vein endothelium and peripheral blood mononuclear cells, a human vascular primary cell co-culture, with measurements taken at 24 hours after chemical dosing in a 96-well plate.BSK_LPS_CD69 is an assay component measured in the BSK_LPS assay. It measures CD69 antibody related to regulation of gene expression using ELISA technology.Data from the assay component BSK_LPS_CD69 was analyzed at the endpoint, BSK_LPS_CD69, in the positive analysis fitting direction relative to DMSO as the negative control and baseline of activity. Using a type of binding reporter, gain or loss-of-signal activity can be used to understand protein changes. To generalize the intended target to other relatable targets, this assay endpoint is annotated to the 'cytokine' intended target family, where the subfamily is 'inflammatory factor'.
as §1

Assay [4] is described as follows: IUF_NPC2c_oligodendrocyte_migration_120hr: Leibniz Research Institute for Environmental Medicine (IUF) 120-hour Neural Progenitor Cell Migration Assay for Oligodendrocyte Migration (NPC2c) (AID 2284297).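 Further: O4-positive oligodendrocyte migration distance divided by radial glia migration distance.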 In short, it runs like this:
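hNPC spheres (GW 16-19 cortex), PDL/laminin, DMEM/F12 3:1 + 1% N2, 37C. Dosing day 0–5, half feed day 3, DMSO ≤0.1%. Fixed 120 h; O4 ICC + Hoechst, HCI. Readout: mean oligodendrocyte distance from sphere edge / radial glia distance.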

Assay [5] in a line: IUF_NPC2a_radial_glia_migration_120hr: Leibniz Research Institute for Environmental Medicine (IUF) 120-hour Neural Progenitor Cell Migration Assay for Radial Glia Migration (NPC2a) (AID 2284298). Here is the method: (§2) IUF_NPC2-5 is a cell-based, multiplexed assay that uses hNPC, a human primary neural progenitor cells, with measurements taken at 72 or 120 hours after chemical dosing in a 96-well plate. Human neural progenitor cells (hNPC) are generated from human fetal brain cortex at gestational week (GW) 16-19. In the neural progenitor cell migration and differentiation assay (NPC2-5), hNPCs grown as spheres are plated on an extracellular matrix and migrate and differentiate out of the sphere core. The processes radial glia migration, neuronal and oligodendrocyte migration as well as neuronal differentiation, neuronal morphology and oligodendrocyte differentiation are studied using automated phase contrast imaging and automated fluorescence imaging in combination with high content image analysis. In parallel, the cell viability is assessed using an alamar blue viability assay and the cytotoxicity using a lactate dehydrogenase dependent membrane integrity assay.IUF_NPC2a_radial_glia_migration_120hr is one of 12 assay components measured from the IUF_NPC2-5 assay. The migration distance of radial glia at 120 hr is assessed in um from the edge of the sphere core to the edge of the migration area based on fluorescent images of Hoechst-positive nuclei. With the identification of each nucleus position around the sphere core, migration-related parameters can be calculated. […]

Assay [6] in a line: IUF_NPC2a_radial_glia_migration_72hr: Leibniz Research Institute for Environmental Medicine (IUF) 72-hour Neural Progenitor Cell Migration Assay for Radial Glia Migration (NPC2a) (AID 2284299). The method, then: as §2, with “integrity assay.IUF_NPC2a_radial glia_migration_72hr” for “integrity assay.IUF_NPC2a_radial_glia_migration_120hr”, “at 72” for “at 120”, “on brightfield” for “on fluorescent”, “of each well. […] Images are exported and” for “of Hoechst-positive nuclei. With”, “the migration distance is measured manually in four directions using ImageJ.” for “the identification of each nucleus position around the sphere core, migration-related parameters can be calculated.”

Assay [7] is described as follows: IUF_NPC2b_neuronal_migration_120hr: Leibniz Research Institute for Environmental Medicine (IUF) 120-hour Neural Progenitor Cell Migration Assay for Neuron Migration (NPC2b) (AID 2284300). The gist of the method:
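hNPC spheres, PDL/laminin, DMEM:F12 3:1 + 1% N2, 37C/5% CO2; 7 concentrations + solvent control (DMSO ≤0.1%), 5 d exposure, half-feed day 3. Fix 120 h, TUBB3 ICC, HCI: mean neuron migration distance ÷ glia distance.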

The nature of assay [8]: IUF_NPC3_neuronal_differentiation_120hr: Leibniz Research Institute for Environmental Medicine (IUF) 120-hour Neuronal Differentiation Assay (NPC3) (AID 2284301). The gist of the method: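 Value is percent TUBB3-positive neurons among Hoechst-stained nuclei in the migration area, scored by trained CNN after 120 h differentiation. Primary hNPC spheres on poly-D-lysine/laminin, N2 medium, continuous dosing from day 0, half-refeed day 3; DMSO reference.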

A short description of assay [9]: IUF_NPC4_neurite_length_120hr: Leibniz Research Institute for Environmental Medicine (IUF) 120-hour Neuronal Morphology Assay for Neurite Length (NPC4) (AID 2284302). The gist of the method: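 Neurite length, the mean in um across TUBB3-stained neurons, is derived by skeletonization of high-content images after 120 h differentiation. Compound exposure, 7 concentrations plus solvent control, ran from plating of hNPC spheres on poly-D-lysine/laminin, with medium half-replaced on day 3.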

Take `Nc1ccc(N)c(Cl)c1`: the half-maximal activity concentration (AC50) (as a rule, the midpoint of the concentration-response curve, whichever way the signal moves) was 28.9 µM (active) in [1]; 28.1 µM (active) and 28.9 µM (active) in assay [3]; 4.71 µM (active) and 1.81 µM (active) with CD69, CD69 (gene 969). Moreover, the result in [2] was inactive.

On to `CCO[Si](C)(OCC)OCC`, for which the outcome in assay [1] was “inactive”; in assay [2], “inactive”; in [3], “inactive”; with CD69, CD69 (gene 969) it was “inactive”.

Take `CCOC(=O)c1ccccc1C(=C1C=C(Br)C(=O)C(Br)=C1)c1cc(Br)c(O)c(Br)c1`: the AC50 in assay [1] was 3.51 µM (active) and 3.62 µM (active); in assay [2], 4.29 µM (active) and 4.91 µM (active); in assay [3], 3.49 µM (active) and 3.46 µM (active); with CD69, CD69 (gene 969), 8.66 µM (active) and 7.45 µM (active).

In the case of `CN1C(=O)N(C)C(O)C1O` (stereo not drawn), the outcome was “inactive” in [1]; “inactive” in [2]; “inactive” in assay [3]; “inactive” with CD69, CD69 (gene 969).

`CC1(C)S[C@@H]2[C@H](NC(=O)COc3ccccc3)C(=O)N2[C@H]1C(=O)O`: the outcome in [4], in assay [5], in [6], in assay [7], in assay [8] and in assay [9] was inactive.

`CCCCC(CC)COCC1CO1` (stereo not drawn): the outcome in assay [1] is “inactive”; in [2], “inactive”; in [3], “inactive”; in the assay with CD69, CD69 (gene 969), “inactive”.

`O=C1CCCN1CCO`: the outcome in assay [1] was “inactive”; in assay [2] it was “inactive”; in assay [3] it was “inactive”; in the assay with CD69, CD69 (gene 969), “inactive”.

Regarding `C=C[Si](OC(C)=O)(OC(C)=O)OC(C)=O`, the outcome was “inactive” in assay [1]; “inactive” in [2]; “inactive” in [3]; “inactive” in the assay with CD69, CD69 (gene 969).

Regarding `O=C(c1ccc(O)cc1)c1ccc(O)cc1O`, the outcome in [1] was “inactive”; in [2], “inactive”; in [3], “inactive”; with CD69, CD69 (gene 969), “inactive”.

Consider `Nc1ncn([C@@H]2O[C@H](CO)[C@@H](O)[C@H]2O)c(=O)n1`, for which the result in assay [4], in [5], in assay [6], in [7], in assay [8] and in [9] was inactive.

Take `CO[Si](OC)(OC)c1ccccc1`: the outcome in assay [1] is “inactive”; in assay [2] it was “inactive”; in assay [3], “inactive”; with CD69, CD69 (gene 969), “inactive”.
